Reference: PubChem BioAssay (Tox21)
Results filed as inconclusive are left out. Activity calls are given as the source filed them. Unless noted, calls follow the shape of the full dose curve.

Columns and labels:
[1] = Nuclear factor erythroid 2-related factor 2/antioxidant responsive element (Nrf2/ARE) small molecule agonists: qHTS cell viability counter screen in human keratinocytes (AID 1919968; active = well fitted curve in the direction sought with a large enough effect in the repeat runs; an effect the other way counts as inactive or inconclusive; also: nearly all actives have a fitted effect of over 55% in size)
Summary of the method: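 After a 5 h attachment period, ARE-reporter keratinocytes were dosed with compounds in DMSO and then cultured 23 h at 37 C. Cell viability came from CellTiter-Fluor signal read after a further 1 h.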

[2] = Nuclear factor erythroid 2-related factor 2/antioxidant responsive element (Nrf2/ARE) small molecule agonists: luciferase reporter gene qHTS assay in human keratinocytes (AID 1919969); also: nearly all actives have a fitted effect of over 35% in size
[3] = biological target: Gonadotropin-releasing hormone receptor (Homo sapiens) (UniProt P30968); test: Human gonadotropin-releasing hormone receptor (GnRHR) small molecule agonists, calcium flux assay in GnRHR-HEK293 cells (AID 1920063); also: nearly all actives have a fitted effect of over 35% in size
Summary of the method: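 We seeded human GnRHR-expressing HEK293 cells for 18 hours, loaded them with calcium dye for an hour at 37 C, added test compounds, and recorded fluorescence intensity kinetically for three minutes.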

[4] = biological target: KiSS-1 receptor (Homo sapiens) (UniProt Q969F8); test: Human kisspeptin (KISS1R) small molecule agonists, calcium flux assay in KISS1R-HEK293 cells (AID 1920064; active = well fitted curve in the direction sought with a large enough effect in the repeat runs; an effect the other way counts as inactive or inconclusive)
Summary of the method: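 Kinetic calcium assay, 1 s sampling over 3 min at Ex/Em 480/540, in HEK293 cells engineered with human KISS1R; compounds delivered in DMSO after 1 h dye loading.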

[5] = G protein-coupled receptor (GPCR) small molecule agonists, calcium flux assay: HEK293 wild type cell line counter screen (AID 1920065)
Summary of the method: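 Calcium-sensitive dye, loaded 1 h at 37 C into cells cultured 18 h, reports compound-evoked calcium release as fluorescence (Ex/Em 480/540), measured over 3 min. Agonist mode; 15-point titrations, triplicate.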

[6] = p53 small molecule agonists, cell-based qHTS assay with human liver microsomes: qHTS cell viability counter screen (AID 1963579); also: nearly all actives have a fitted effect of over 45% in size
Summary of the method: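 p53RE-bla cells (4,000/well) were pre-incubated 5 h at 37 C, then given compounds in DMSO plus human liver microsomes (0.5 mg/mL final) and NADPH (0.5 mg/mL final) for 16 h at 37 C. Viability was read by CellTiter-Glo luminescence.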

[7] = p53 small molecule agonists, cell-based qHTS assay with rat liver microsomes: qHTS cell viability counter screen (AID 1963580); also: nearly all actives have a fitted effect of over 45% in size
Summary of the method: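 Intracellular ATP, by CellTiter-Glo luminescence, defines viability. HCT-116 p53RE-bla cells, 4,000 per well, were compound-treated in the presence of rat liver microsomes and NADPH for 16 h at 37 C.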

[8] = p53 small molecule agonists, cell-based qHTS assay (AID 1963582; active = well fitted activation curve with a large enough effect in the signal ratio in the repeat runs, not every such curve was filed as active; the % refers to the signal ratio)
Summary of the method: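 In this cell-based concentration-response screen, a p53 response element drives beta-lactamase; cells received DMSO-borne compounds after 5 h culture and were incubated a further 16 h before FRET substrate development.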

[9] = biological target: 5-hydroxytryptamine receptor 2A (Homo sapiens) (UniProt P28223); test: 5-hydroxytryptamine receptor 2A (HTR2A) small molecule agonists, cell-based qHTS assay (AID 1963587); also: nearly all actives have a fitted effect of over 30% in size
Summary of the method: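 Kinetic calcium-flux fluorescence (2 min, 1 sec intervals) after compound addition in agonist mode. HTR2A-CHO cells were cultured 18 h, then dye-loaded 1 h at 37 C.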

[10] = biological target: Muscarinic acetylcholine receptor M1 (Homo sapiens) (UniProt P11229); test: Cholinergic receptor muscarinic 1 (CHRM1) small molecule antagonists, cell-based qHTS assay (AID 1963588); also: nearly all actives have a fitted effect of over 40% in size
Summary of the method: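 CHRM1-CHO calcium-flux assay, antagonist mode. Cells were seeded 18 h, dye-loaded 1 h at 37 C and given compound for 5 min at RT, then acetylcholine was added at 50nM. FDSS fluorescence was read 3 min; 15 concentrations, three runs.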

[11] = biological target: Muscarinic acetylcholine receptor M1 (Homo sapiens) (UniProt P11229); test: Cholinergic receptor muscarinic 1 (CHRM1) small molecule agonists, cell-based qHTS assay (AID 1963589); also: nearly all actives have a fitted effect of over 35% in size
Summary of the method: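 Measures agonist-induced intracellular calcium rise. Stable human CHRM1 CHO line, 1 h dye load at 37 C, compounds from DMSO, kinetic fluorescence read.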

[12] = cAMP Responsive Elements (CRE) small molecule agonists, cell-based qHTS assay (AID 1963590)
Summary of the method: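 A CRE-responsive beta-lactamase reporter in HEK 293T cells was used. Treatment ran 3 h at 37 C; detection used LiveBLAzer B/G FRET substrate for 2 h at room temperature.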

[13] = cAMP Responsive Elements (CRE) small molecule antagonists, cell-based qHTS assay (AID 1963591; active = well fitted inhibition curve with a large enough effect in the signal ratio in the repeat runs, not every such curve was filed as active; the % refers to the signal ratio)
Summary of the method: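 HEK293T cells carrying a CRE-driven beta-lactamase reporter receive compound and NKH477 (0.25 uM final) for 3 h. Fluorescence from LiveBLAzer B/G FRET substrate is read after 2 h at room temperature.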

[14] = biological target: Beta-2 adrenergic receptor (Homo sapiens) (UniProt P07550); test: Adrenergic beta2 receptor (ADRB2) small molecule antagonists, cell-based qHTS assay (AID 1963592); also: series mostly up to about 92 µM; nearly all actives have a fitted effect of over 50% in size
Summary of the method: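 Cells (CHO, stable ADRB2 overexpression) incubated 18-20hr at 37C; compounds added from DMSO; agonist mix (1nM isoproterenol, 100uM IBMX, 25uM Ro-20-1724) added; 0.5hr RT; d2-cAMP and anti-cAMP-cryptate added; 1hr RT; 665/615 nm read.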

[15] = biological target: D(2) dopamine receptor (Homo sapiens) (UniProt P14416); test: Dopamine D2 receptor (DRD2) small molecule antagonists, cell-based qHTS assay (AID 1963595; active = well fitted inhibition curve with a large enough effect in the signal ratio in the repeat runs, with a control signal flat; the % refers to the signal ratio)
Summary of the method: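 Human DRD2 antagonist qHTS measuring cAMP by HTRF. The cells are exposed to compound for 10 min, then to NKH477 (200 nM) and quinpirole (12 nM) for 30 min at RT, with Ro20-1724 (0.1 mM) present throughout.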

[16] = biological target: 5-hydroxytryptamine receptor 2A (Homo sapiens) (UniProt P28223); test: 5-hydroxytryptamine receptor 2A (HTR2A) small molecule antagonists, cell-based qHTS assay (AID 1963586); also: nearly all actives have a fitted effect of over 45% in size
Summary of the method: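 Antagonist-mode intracellular calcium assay: DOI (4 nM) added after 5 min compound pre-incubation at room temperature to dye-loaded HTR2A-CHO cells. Fluorescence followed for 3 min, sampled every second.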

[17] = biological target: Beta-2 adrenergic receptor (Homo sapiens) (UniProt P07550); test: Adrenergic beta2 receptor (ADRB2) small molecule agonists, cell-based qHTS assay (AID 1963593);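 also: CHO cells stably overexpressing human ADRB2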
Summary of the method: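 CHO cells stably over-expressing ADRB2 were plated overnight at 37C, then dosed with compounds plus a stimulation mix containing 100uM IBMX and 25uM Ro-20-1724 for 0.5hr at room temperature. cAMP was measured by HTRF competition, 1hr.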

[18] = biological target: D(2) dopamine receptor (Homo sapiens) (UniProt P14416); test: Dopamine D2 receptor (DRD2) small molecule agonists, cell-based qHTS assay (AID 1963594); also: nearly all actives have a fitted effect of over 35% in size
Summary of the method: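 cAMP accumulation in DRD2-HEK293 cells measured by HTRF after 1 h detection; compounds added 10 min before NKH477 (200nM […]) forskolin-analogue stimulation, 30 min at room temperature, with Ro20-1724 present at 0.1 mM final.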

[19] = p53 small molecule agonists, cell-based qHTS assay with rat liver microsomes (AID 1963578)
Summary of the method: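 p53RE-bla cells were exposed to compounds together with rat liver microsomes (0.5 mg/mL final) and NADPH (0.5 mg/mL final) for 16 h at 37 C, then read by LiveBLAzer beta-lactamase fluorescence after 2 h at room temperature.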

[20] = p53 small molecule agonists, cell-based qHTS assay: qHTS cell viability counter screen (AID 1963581); also: nearly all actives have a fitted effect of over 45% in size
Summary of the method: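 Following 5 h attachment, HCT-116 p53RE-bla cells took up compound for 16 h at 37 C; the reporter was read with B/G FRET substrate (2 h RT), and viability then via CellTiter-Glo ATP luminescence.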

Measured: Potency

Sequence of KiSS-1 receptor (Homo sapiens) (Q969F8 whole entry, looked up): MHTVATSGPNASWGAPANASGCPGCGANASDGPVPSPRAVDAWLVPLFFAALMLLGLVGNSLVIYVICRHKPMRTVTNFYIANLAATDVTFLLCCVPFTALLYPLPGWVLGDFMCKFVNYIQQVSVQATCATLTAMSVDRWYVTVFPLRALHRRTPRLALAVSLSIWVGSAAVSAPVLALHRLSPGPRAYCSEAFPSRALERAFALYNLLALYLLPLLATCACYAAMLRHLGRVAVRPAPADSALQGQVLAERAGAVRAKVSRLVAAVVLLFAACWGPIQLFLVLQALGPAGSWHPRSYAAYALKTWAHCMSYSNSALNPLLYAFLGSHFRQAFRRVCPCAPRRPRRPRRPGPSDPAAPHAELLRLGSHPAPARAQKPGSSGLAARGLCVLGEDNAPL
Sequence of Beta-2 adrenergic receptor (Homo sapiens) (P07550 whole entry, looked up): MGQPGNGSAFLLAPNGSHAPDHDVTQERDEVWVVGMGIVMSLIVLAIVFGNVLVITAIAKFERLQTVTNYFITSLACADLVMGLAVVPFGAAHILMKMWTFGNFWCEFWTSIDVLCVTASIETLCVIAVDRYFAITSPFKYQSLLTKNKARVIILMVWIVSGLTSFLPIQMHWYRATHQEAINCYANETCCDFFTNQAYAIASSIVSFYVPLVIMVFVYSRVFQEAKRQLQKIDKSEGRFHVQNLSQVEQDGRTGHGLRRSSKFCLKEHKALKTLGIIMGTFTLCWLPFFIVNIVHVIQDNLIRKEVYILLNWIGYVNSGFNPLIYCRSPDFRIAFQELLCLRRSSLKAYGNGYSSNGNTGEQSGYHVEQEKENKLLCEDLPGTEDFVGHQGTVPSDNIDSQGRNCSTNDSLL
Sequence of D(2) dopamine receptor (Homo sapiens) (P14416 whole entry, looked up): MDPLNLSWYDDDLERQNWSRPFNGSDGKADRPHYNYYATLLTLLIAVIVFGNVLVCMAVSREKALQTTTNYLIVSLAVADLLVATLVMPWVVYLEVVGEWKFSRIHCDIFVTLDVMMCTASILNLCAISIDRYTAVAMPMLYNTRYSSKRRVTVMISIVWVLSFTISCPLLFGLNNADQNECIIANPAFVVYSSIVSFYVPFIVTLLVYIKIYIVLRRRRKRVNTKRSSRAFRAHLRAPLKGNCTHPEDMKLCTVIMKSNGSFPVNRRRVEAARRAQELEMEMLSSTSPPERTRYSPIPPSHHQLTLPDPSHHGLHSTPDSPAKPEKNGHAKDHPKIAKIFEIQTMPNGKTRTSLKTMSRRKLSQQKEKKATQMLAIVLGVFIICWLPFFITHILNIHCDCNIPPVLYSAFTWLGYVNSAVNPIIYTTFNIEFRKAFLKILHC
Sequence of Muscarinic acetylcholine receptor M1 (Homo sapiens) (P11229 whole entry, looked up): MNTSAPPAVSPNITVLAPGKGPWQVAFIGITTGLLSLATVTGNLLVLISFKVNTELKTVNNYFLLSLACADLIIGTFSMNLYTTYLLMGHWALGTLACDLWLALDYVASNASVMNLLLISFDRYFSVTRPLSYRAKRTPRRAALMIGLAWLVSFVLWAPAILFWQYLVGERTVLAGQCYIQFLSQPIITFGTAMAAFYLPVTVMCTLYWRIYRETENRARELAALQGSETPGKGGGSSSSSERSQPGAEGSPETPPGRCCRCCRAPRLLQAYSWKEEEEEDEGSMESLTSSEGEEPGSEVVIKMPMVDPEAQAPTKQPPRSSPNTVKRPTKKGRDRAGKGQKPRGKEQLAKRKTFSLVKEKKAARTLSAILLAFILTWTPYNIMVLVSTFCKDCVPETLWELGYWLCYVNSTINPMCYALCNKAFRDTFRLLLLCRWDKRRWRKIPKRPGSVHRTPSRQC
Sequence of Gonadotropin-releasing hormone receptor (Homo sapiens) (P30968 whole entry, looked up): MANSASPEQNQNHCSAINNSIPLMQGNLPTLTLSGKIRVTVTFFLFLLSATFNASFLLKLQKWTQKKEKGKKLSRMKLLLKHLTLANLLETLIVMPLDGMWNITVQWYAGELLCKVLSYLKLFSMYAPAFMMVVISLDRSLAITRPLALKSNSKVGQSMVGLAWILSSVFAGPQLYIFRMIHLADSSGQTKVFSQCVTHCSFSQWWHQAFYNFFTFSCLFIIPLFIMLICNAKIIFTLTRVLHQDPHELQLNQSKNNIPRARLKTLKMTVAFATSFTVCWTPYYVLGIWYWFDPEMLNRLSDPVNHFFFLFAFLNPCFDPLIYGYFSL
Sequence of 5-hydroxytryptamine receptor 2A (Homo sapiens) (P28223 whole entry, looked up): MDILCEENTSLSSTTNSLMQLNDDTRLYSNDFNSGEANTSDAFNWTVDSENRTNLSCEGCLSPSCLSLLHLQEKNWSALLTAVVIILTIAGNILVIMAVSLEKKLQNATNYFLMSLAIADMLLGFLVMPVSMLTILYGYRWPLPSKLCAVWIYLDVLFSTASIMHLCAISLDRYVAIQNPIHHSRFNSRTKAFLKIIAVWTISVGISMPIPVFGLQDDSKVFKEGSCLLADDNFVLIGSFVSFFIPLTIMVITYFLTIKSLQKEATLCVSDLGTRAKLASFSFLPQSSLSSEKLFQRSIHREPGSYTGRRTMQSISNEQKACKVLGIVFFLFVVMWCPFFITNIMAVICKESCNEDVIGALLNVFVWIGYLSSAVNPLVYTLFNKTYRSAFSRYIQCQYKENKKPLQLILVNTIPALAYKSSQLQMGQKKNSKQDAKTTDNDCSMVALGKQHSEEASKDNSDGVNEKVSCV

CC(=O)Nc1ccc(C)c(Cl)c1
not listed: [16] | [17] | [18] | [19] | [20]
inactive: all other assays above

Nc1ncnc2c1ncn2[C@@H]1O[C@H](CO)[C@@H](O)[C@H]1O
not listed: [8] | [17] | [18] | [19] | [20]
inactive: all other assays above

Cc1cccc2sc(N)nc12
not listed: [7] | [19] | [20]
inactive: all other assays above

COCCOC(=O)C1=C(C)NC(C)=C(C(=O)OC/C=C/c2ccccc2)C1c1cccc([N+](=O)[O-])c1 (configuration not stated)
not listed: [14] | [17] | [19] | [20]
inactive: all other assays above

CC(O)COC(C)(C)C (configuration not stated)
not listed: [17]
inactive: all other assays above

O=c1c2ccccc2nnn1CCl
not listed: [6] | [15] | [16] | [17] | [18] | [19] | [20]
inactive: all other assays above

COc1cc(C(=O)NS(=O)(=O)c2ccccc2C)ccc1Cc1cn(C)c2ccc(NC(=O)OC3CCCC3)cc12
inactive: [1] | [2] | [3] | [4] | [5] | [6] | [7] | [8] | [14] | [17] | [15]

O=C(/C=C/c1ccccc1)OCCCc1ccccc1
not listed: [7] | [15] | [17] | [19]
inactive: all other assays above
